TGFb inhibitor – TGF-b pathway inhibition. Potency, µM (titrated, usually from 46.1 µM), most hits filed as inhibitors. HepG2 CAGA-GFP TGF-b/SMAD3 reporter, GFP fluorescence, 18 h; TGF-beta stimulated, 500 pg/mL final. AID 588855. 410,000 tested, 1.2% active; further: nearly all actives have a fitted effect of over 65% in size
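HEPG2 CAGA-GFP cells (1000/well, DMEM with 1% FBS) were pre-incubated 2 h at 37 degrees C, given compound by pin tool, then stimulated with TGF-beta at 500 pg/mL final for 18 h before per-cell GFP fluorescence imaging.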
TDP1 cell CPT – DT40-hTDP1 cell growth loss with CPT. 420,000 tested, 12% active. chicken DT40 Tdp1-/-;hTDP1 cells + 20 nM CPT, ATP luminescence, 48 h. Potency, µM (series often up to 46.2 µM), most hits filed as inhibitors; further: nearly all actives have a fitted effect of over 55% in size
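Chicken DT40 Tdp1-/- cells stably complemented with human TDP1 were seeded at 400 cells/well in medium containing 20 nM camptothecin, exposed to pin-transferred compounds, and grown at 37 °C for at least 48 hr. Viability was read as ATP luminescence.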
TDP1 cell noCPT – qHTS for Inhibitors of human tyrosyl-DNA phosphodiesterase 1 (TDP1): qHTS in cells in absence of CPT | DT40 Tdp1-/- hTDP1 cells, no CPT, ATP luminescence, 48 h | 420,000 tested, 15% active | AID 686978, 2013 | Potency, µM (highest dose often 46.2 µM), most hits filed as inhibitors; further: nearly all actives have a fitted effect of over 55% in size
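Growth of hTDP1-complemented DT40 Tdp1-knockout cells is measured by ATP luminescence after at least 48 hr compound exposure at 37 °C, with DMSO substituting for the 20 nM CPT used in the parallel screen.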
ATXN2 expr inh – reduces ATXN2 reporter expression in HEK-293 cells; HEK-293 ATXN2-luciferase reporter, luminescence, 24 h; Potency, µM (top dose mostly 57 µM), actives largely listed as inhibitors; 360,000 tested, 0.72% active; further: nearly all actives have a fitted effect of over 55% in size
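qHTS (up to 57 uM final) was run with 24 h compound exposure of reporter cells at 37 °C. Each well was multiplexed: SteadyGlo luminescence measured ATXN2-luciferase expression after a fluorogenic Gly-Phe-AFC viability readout (25 uM final).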
HepG2 viability – HepG2 cytotoxicity, counter-screen for TGF-b inhibitors; Potency, µM (titrated, usually from 46.1 µM), most hits filed as cytotoxic; 410,000 tested, 0.76% active; AID 588856; HepG2 CAGA-GFP viability, ATP luminescence, 18 h
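HepG2 CAGA-GFP cells (1000/well, DMEM with 1% FBS) received compound, then TGF-beta at 500 pg/mL final, and were incubated 18 hours at 37 degrees C. Viability was read by CellTiter-Glo luminescence. Media-only wells were set as complete cell-killing and DMSO as no toxicity.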
S2 tox – viability counter-screen for ATXN expression inhibitors; AID 651635; Potency, µM (series often up to 56.7 µM), hits mostly cytotoxic; 400,000 tested, 0.49% active; S2 cells (HEK-293 line with an ATXN2-luciferase reporter) viability, CellTiter-Fluor protease fluorescence, 24 h; further: nearly all actives have a fitted effect of over 40% in size
Hits are given with their value; – = inactive; ? = inconclusive; · = no result shown. Hits are enriched below; roughly 17% of the tested compounds scored in any of these assays. The call rests on the fitted dose curve; in most records, active means well fitted curve in the direction sought with a large enough effect; inconclusive means small, poorly fitted or top-dose-only effect, or another doubt; inactive means no such curve, though single readings can be large; an effect the other way counts as inactive or inconclusive.

SMILES	TGFb inhibitor	TDP1 cell CPT	TDP1 cell noCPT	ATXN2 expr inh	HepG2 viability	S2 tox
COc1ccc(CNCCCC(=O)Nc2c(Cl)ccc(C)c2Cl)cc1OC	–	?	?	–	–	–
O=C(Nc1cccc2cccnc12)OCc1ccccc1	?	·	·	·	–	·
OC(c1ccccc1)c1nc2ccccc2[nH]1 (stereo not given)	–	–	–	–	–	–
Cc1nn(-c2nnc(NC3CCCCC3)nn2)c(C)c1Br	–	–	–	–	–	–
CCN(CC)CC(=O)Nc1cccc2c1C(=O)c1ccccc1C2=O	–	–	–	–	–	–
COC(=O)Cc1c[nH]c2cccc(OCC(O)CN(Cc3ccc([N+](=O)[O-])cc3)C(C)(C)C)c12 (stereo not given)	–	?	18µM	–	–	–
COc1ccc(C)cc1NS(=O)(=O)c1ccc(-c2cnc(C3CC3)o2)cc1	3.5µM	0.065µM	0.065µM	–	–	?
O=c1[nH]c(=S)[nH]c2c1C(c1cccc(C(F)(F)F)c1)OC(CCc1ccccc1)C2 (stereo not given)	·	?	?	–	·	–
CSc1ncccc1C(=O)N1CCc2nnc(C(NC(=O)c3ccoc3)C(C)C)n2CC1 (stereo not given)	·	–	–	·	·	–
CC(C)Cc1ccc(-c2cc3nc(NCCCn4ccnc4)ccn3n2)cc1	?	?	?	–	–	–
CCOC(=O)c1ccccc1Nc1nc2ccc(C)cc2n2nnnc12	–	?	–	–	–	–
CCN(CC(=O)NCc1ccc(F)cc1)CC(=O)Nc1cc(S(=O)(=O)N(C)C)ccc1C	–	?	–	–	–	–
Cc1ccc2c(c1)/C(=C/c1ccccc1F)C(=O)N2	–	?	?	·	–	?
COc1ccccc1NC(=S)NC1CCC(CC2CCC(NC(=S)Nc3ccccc3OC)CC2)CC1 (stereo not given)	–	10µM	13µM	–	–	–
O=C(c1ccco1)N1CCN(c2ccc(F)cc2)CC1	–	?	–	–	–	–
O=C(COC(=O)c1ccccc1OCCOc1ccccc1)Nc1ccc(Br)cc1	–	–	–	·	–	·
CCOc1ccccc1Nc1nc2ccccc2c2nncn12	–	–	?	–	–	–
Cc1ccccc1OCC(=O)N(Cc1ccc(N(C)C)cc1)CC1CCCO1 (stereo not given)	–	?	21µM	·	–	·
COc1ccccc1CNC(=O)c1cnc2sc(N3CCOCC3)nn2c1=O	–	?	?	·	–	·
COc1cccc(CNC(=O)[C@@H]2CCCN2C(=O)[C@H]2CCCCN2S(=O)(=O)c2ccc(OC)c(C)c2)c1	·	?	21µM	–	·	?
CCC(=O)N1CCc2cc(Br)cc(S(=O)(=O)N3CCN(c4ccc(C)cc4)C(C)C3)c21 (stereo not given)	–	–	–	–	–	–
CN(CCc1ccccn1)C(=O)Nc1cccc(Cl)c1	–	–	–	–	–	–
CC1CCC2(CC1)NC(=O)N(CC(=O)N1CCOCC1)C2=O (stereo not given)	–	–	–	–	–	–
CCOc1ccc(NC(=O)CSc2nnc(-c3ccccc3Cl)n2Cc2ccco2)cc1	–	21µM	18µM	–	–	–
CCN(CC)S(=O)(=O)c1ccc(N/N=C(\C)c2ccncc2)nc1	–	23µM	?	–	–	–
SMILES	TGFb inhibitor	TDP1 cell CPT	TDP1 cell noCPT	ATXN2 expr inh	HepG2 viability	S2 tox
C/C(=N/NC(=O)c1cc(C)[nH]n1)c1ccco1	–	–	–	–	–	–
Cc1cc(C)nc(SC2=CS(=O)(=O)c3ccccc32)n1	–	?	18µM	?	–	?
O=C(Nc1cccnc1)Nc1ccccc1Cl	–	?	–	–	–	?
CC12CCC(C(=O)N(Cc3ccccc3)Cc3ccccc3)(OC1=O)C2(C)C (stereo not given)	–	18µM	?	–	–	–
CCCc1nc2cc(C)c(Br)c(C)n2c1Cc1ccc(OC)cc1C	·	?	?	–	·	–
CCOc1ccc(NC(=S)NC(=O)c2ccco2)cc1	–	–	29.1µM	·	–	–
Cc1ccc2nc(Nc3cccc(C(F)(F)F)c3)c3nnnn3c2c1	–	?	?	·	–	·
Cc1ccc(-c2nc3ccccc3n2C)o1	–	?	?	–	–	–
CCOC(=O)c1[nH]c(C)c(CCC(=O)Nc2ccccc2OCC)c1C	–	?	16µM	–	–	–
Cc1c(C(=O)NCc2ccccc2)sc2nc3n(c(=O)c12)CCC3	–	–	–	·	–	·
COc1cc(-c2cc3nc(NCCOc4ccccc4)ccn3n2)cc(OC)c1OC	?	2.6µM	2.3µM	?	–	?
COc1cc(-c2cc3nc(NCCc4ccncc4)ccn3n2)cc(OC)c1OC	–	18µM	18µM	–	–	–
COc1ccc(/C=C/c2cc(=O)c3cc(Cl)ccc3o2)cc1	–	?	21µM	–	–	–
C=CC[C@H](CC(=O)NCCO)C(=O)NC[C@@H](OC(=O)[C@@H](CC=C)Cc1ccc(F)cc1)c1ccccc1	–	?	?	?	–	–
COCCCN(C(=O)c1ccccc1)c1nc(-c2ccc(OC)cc2)cs1	–	18µM	16µM	–	–	–
CC(CNC(=O)CCCn1c(=O)c2cccn2c2ccccc21)c1ccccc1 (stereo not given)	?	?	?	·	–	·
COc1cccc(NC(=O)CSc2nc3c(oc4ccccc43)c(=O)n2Cc2ccco2)c1	–	9.2µM	9.2µM	–	–	–
FC(F)(F)c1nc2cc3nc4ccccc4[nH]c3cc2n1	–	–	–	–	–	?
